This passage reports inhibition results from ChEMBL document CHEMBL1961873, “Compounds: GSK PKIS; Assays: Nanosyn kinase panel” (2012).

SMILES strings stand for the structures.

In assay [1] the test system is Epidermal growth factor receptor (Homo sapiens), P00533 [T790M]. The settings on record: at 1 µM.
For assay [2], the system named is Epidermal growth factor receptor (Homo sapiens), P00533 [L858R,T790M]. The settings on record: at 0.1 µM.
Assay [3] shares this test system. The settings on record: at 1 µM.
For assay [4], the target named is Ephrin type-A receptor 2 (Homo sapiens) (UniProt P29317). As to conditions: at 0.1 µM.
The target is the same in assay [5]. As to conditions: at 1 µM.
Assay [6] concerns the target T1, Ephrin type-A receptor 3 (Homo sapiens) (UniProt P29320).
T1 sequence (whole entry): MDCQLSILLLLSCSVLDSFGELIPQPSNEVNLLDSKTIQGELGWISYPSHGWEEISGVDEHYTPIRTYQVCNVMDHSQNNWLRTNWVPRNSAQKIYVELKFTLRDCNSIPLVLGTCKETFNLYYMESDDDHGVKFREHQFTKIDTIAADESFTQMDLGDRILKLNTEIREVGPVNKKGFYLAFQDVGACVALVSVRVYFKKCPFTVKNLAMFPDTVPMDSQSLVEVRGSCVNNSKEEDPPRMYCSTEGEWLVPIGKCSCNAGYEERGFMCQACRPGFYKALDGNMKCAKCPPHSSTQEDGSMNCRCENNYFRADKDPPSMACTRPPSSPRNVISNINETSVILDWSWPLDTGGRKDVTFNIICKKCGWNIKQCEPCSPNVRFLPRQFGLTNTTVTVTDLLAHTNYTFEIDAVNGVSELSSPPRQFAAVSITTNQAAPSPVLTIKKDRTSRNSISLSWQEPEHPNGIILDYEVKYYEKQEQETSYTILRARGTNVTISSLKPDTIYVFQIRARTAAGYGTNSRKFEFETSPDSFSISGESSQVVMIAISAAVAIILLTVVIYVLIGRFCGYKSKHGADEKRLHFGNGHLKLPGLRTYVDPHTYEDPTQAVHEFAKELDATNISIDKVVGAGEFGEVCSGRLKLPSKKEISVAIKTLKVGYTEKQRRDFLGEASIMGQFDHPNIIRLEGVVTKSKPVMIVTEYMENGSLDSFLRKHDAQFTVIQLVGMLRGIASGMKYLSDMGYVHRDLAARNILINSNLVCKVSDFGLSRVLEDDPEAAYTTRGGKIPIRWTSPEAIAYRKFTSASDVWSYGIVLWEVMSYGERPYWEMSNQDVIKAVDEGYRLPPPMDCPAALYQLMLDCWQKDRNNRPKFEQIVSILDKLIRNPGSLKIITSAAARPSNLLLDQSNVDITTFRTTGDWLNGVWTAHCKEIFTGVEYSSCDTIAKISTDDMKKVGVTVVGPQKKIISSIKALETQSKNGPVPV
The settings on record: at 0.1 µM.

Assay [7] deals with T1, Ephrin type-A receptor 3 (Homo sapiens). The settings on record: at 1 µM.
For assay [8], the target named is Ephrin type-A receptor 4 (Homo sapiens) (UniProt P54764). As to conditions: at 0.1 µM.
The target is the same in assay [9]. The settings on record: at 1 µM.
The target of assay [10] is T2, Ephrin type-B receptor 2 (Homo sapiens) (UniProt P29323).
T2 sequence (whole entry): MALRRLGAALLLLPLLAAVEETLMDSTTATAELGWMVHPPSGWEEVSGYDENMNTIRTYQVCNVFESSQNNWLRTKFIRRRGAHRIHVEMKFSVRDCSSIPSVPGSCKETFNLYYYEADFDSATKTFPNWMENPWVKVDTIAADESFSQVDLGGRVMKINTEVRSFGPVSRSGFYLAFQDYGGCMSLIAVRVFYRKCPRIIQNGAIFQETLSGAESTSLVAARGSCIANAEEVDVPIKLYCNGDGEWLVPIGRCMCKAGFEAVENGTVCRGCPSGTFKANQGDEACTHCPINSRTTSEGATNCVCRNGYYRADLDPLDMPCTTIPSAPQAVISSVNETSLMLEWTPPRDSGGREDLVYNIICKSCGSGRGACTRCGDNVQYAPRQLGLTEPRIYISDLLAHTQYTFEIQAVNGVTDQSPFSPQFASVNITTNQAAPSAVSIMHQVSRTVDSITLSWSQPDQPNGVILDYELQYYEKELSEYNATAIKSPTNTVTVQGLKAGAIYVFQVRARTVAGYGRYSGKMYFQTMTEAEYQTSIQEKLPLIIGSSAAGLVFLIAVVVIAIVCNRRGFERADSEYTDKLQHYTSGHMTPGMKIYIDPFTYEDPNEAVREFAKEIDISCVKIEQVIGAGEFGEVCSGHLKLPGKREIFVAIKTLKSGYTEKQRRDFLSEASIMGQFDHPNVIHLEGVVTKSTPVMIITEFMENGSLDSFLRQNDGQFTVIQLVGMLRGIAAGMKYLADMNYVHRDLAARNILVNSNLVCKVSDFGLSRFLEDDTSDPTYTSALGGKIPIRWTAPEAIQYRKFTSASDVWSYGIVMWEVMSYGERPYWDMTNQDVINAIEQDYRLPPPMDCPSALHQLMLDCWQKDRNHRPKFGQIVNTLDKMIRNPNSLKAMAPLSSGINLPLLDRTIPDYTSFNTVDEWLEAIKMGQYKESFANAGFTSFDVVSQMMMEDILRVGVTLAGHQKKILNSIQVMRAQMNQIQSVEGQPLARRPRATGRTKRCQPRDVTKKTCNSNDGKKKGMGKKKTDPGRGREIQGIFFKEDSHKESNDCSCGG
The settings on record: at 0.1 µM.

Assay [11] deals with T2, Ephrin type-B receptor 2 (Homo sapiens). As to conditions: at 1 µM.
Assay [12] concerns the target T3, Ephrin type-B receptor 3 (Homo sapiens) (UniProt P54753).
T3 sequence (whole entry): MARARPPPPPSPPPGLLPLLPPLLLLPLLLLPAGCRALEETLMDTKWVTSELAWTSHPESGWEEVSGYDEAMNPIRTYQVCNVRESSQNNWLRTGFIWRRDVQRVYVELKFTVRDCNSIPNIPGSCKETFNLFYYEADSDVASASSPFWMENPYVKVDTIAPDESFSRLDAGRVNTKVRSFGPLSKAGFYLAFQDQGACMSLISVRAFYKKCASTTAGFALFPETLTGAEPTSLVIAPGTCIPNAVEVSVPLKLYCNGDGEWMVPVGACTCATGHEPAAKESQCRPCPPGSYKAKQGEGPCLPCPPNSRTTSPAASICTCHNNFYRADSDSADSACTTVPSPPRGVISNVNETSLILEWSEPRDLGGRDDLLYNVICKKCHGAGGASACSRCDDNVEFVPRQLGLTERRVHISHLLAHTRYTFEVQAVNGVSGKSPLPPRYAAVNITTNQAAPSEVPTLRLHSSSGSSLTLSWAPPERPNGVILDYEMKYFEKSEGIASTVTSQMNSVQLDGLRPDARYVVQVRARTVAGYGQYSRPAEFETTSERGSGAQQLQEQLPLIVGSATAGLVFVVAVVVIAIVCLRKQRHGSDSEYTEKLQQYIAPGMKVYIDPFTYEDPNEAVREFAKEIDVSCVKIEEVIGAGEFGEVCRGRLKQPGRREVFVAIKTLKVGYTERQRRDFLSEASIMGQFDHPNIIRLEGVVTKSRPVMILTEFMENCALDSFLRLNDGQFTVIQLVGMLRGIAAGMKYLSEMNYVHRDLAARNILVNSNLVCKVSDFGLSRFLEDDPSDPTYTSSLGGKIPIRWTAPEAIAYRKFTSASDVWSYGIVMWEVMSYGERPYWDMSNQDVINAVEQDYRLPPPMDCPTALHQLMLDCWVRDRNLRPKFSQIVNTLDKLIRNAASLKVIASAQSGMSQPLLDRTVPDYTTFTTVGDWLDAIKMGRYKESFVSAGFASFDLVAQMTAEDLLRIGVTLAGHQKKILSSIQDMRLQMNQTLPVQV
As to conditions: at 0.1 µM.

Assay [13] addresses T3, Ephrin type-B receptor 3 (Homo sapiens). As to conditions: at 1 µM.
The target of assay [14] is T4, Ephrin type-B receptor 4 (Homo sapiens) (UniProt P54760).
T4 sequence (whole entry): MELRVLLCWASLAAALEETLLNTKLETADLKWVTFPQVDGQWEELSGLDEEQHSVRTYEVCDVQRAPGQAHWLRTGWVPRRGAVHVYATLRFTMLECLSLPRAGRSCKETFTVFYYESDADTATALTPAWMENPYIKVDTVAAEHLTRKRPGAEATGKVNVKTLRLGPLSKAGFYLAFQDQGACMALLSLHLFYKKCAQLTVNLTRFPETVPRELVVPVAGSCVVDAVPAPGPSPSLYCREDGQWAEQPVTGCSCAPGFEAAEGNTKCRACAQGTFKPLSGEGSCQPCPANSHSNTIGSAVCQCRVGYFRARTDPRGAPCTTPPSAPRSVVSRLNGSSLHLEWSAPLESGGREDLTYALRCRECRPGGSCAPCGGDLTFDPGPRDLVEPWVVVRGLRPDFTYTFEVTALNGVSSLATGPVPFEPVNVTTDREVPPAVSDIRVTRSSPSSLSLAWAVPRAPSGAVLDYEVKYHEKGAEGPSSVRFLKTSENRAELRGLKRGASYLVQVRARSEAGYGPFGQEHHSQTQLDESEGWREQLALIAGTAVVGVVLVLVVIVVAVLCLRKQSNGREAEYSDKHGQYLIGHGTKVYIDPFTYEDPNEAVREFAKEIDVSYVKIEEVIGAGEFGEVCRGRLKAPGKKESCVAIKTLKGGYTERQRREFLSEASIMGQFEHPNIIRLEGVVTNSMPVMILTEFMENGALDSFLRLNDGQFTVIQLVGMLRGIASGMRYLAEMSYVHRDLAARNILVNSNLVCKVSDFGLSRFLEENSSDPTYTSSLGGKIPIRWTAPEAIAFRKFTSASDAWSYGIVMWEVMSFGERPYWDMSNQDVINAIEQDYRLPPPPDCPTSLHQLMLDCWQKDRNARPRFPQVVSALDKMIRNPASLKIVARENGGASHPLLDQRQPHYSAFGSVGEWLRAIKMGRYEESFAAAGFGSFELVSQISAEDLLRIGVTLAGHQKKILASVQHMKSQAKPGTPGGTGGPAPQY
The settings on record: at 0.1 µM.

Assay [15] addresses T4, Ephrin type-B receptor 4 (Homo sapiens). As to conditions: at 1 µM.
Assay [16] deals with Receptor tyrosine-protein kinase erbB-2 (Homo sapiens) (UniProt P04626). As to conditions: at 0.1 µM.
For assay [17] the target is unchanged. As to conditions: at 1 µM.
In assay [18] the target is Receptor tyrosine-protein kinase erbB-4 (Homo sapiens) (UniProt Q15303). The settings on record: at 0.1 µM.
Assay [19] has the same target. The settings on record: at 1 µM.
For assay [20], the target named is Tyrosine-protein kinase Fer (Homo sapiens) (UniProt P16591). The settings on record: at 0.1 µM.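 Note: reported figures are averaged percent inhibition of FER.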
Tyrosine-protein kinase Fer (Homo sapiens), sequence (P16591 whole entry, looked up): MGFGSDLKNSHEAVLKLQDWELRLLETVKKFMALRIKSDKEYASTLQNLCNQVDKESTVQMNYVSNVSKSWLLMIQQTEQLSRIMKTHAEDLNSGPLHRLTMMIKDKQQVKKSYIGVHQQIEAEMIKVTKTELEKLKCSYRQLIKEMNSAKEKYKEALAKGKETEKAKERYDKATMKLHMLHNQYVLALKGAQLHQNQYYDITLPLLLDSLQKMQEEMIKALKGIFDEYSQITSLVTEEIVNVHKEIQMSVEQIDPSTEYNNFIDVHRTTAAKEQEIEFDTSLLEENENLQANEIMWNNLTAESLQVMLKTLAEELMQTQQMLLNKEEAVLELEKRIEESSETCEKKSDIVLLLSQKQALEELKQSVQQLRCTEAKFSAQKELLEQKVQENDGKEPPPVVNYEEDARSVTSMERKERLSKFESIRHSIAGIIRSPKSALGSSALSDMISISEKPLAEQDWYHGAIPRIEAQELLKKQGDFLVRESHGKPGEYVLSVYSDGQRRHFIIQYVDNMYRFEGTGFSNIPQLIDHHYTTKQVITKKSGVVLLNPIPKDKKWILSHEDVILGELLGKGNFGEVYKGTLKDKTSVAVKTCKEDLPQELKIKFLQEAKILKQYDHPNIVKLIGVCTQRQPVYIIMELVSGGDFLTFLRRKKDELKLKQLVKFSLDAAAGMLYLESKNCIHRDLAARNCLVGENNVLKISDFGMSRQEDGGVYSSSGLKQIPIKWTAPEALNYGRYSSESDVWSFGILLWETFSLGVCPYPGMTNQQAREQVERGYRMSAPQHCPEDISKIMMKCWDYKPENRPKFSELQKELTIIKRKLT

Ephrin type-A receptor 2 (Homo sapiens), sequence (P29317 whole entry): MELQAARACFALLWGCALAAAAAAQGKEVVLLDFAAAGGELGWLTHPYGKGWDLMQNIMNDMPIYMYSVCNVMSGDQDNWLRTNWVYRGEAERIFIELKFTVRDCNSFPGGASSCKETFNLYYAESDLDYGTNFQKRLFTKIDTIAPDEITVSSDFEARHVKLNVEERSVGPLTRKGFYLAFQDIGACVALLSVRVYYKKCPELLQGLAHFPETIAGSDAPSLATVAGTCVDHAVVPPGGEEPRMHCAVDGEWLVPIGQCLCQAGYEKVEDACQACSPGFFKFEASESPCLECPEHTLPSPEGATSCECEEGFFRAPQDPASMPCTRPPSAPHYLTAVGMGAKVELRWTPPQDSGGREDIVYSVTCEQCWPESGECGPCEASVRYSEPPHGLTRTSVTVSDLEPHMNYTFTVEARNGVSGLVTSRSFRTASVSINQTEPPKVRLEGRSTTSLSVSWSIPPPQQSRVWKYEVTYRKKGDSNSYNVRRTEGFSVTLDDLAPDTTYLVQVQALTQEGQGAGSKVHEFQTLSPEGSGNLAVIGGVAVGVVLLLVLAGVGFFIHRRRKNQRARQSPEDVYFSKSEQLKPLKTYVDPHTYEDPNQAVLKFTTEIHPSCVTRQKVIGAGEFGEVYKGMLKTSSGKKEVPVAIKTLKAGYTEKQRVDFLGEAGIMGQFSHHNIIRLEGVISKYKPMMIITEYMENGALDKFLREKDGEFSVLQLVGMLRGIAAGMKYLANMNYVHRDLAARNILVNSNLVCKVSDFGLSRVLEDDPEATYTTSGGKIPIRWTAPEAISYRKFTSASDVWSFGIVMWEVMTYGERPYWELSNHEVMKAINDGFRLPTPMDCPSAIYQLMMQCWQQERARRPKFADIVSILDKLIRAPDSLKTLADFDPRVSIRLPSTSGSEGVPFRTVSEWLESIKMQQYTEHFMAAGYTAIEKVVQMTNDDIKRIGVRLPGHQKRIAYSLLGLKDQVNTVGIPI
Receptor tyrosine-protein kinase erbB-4 (Homo sapiens), sequence (Q15303 whole entry): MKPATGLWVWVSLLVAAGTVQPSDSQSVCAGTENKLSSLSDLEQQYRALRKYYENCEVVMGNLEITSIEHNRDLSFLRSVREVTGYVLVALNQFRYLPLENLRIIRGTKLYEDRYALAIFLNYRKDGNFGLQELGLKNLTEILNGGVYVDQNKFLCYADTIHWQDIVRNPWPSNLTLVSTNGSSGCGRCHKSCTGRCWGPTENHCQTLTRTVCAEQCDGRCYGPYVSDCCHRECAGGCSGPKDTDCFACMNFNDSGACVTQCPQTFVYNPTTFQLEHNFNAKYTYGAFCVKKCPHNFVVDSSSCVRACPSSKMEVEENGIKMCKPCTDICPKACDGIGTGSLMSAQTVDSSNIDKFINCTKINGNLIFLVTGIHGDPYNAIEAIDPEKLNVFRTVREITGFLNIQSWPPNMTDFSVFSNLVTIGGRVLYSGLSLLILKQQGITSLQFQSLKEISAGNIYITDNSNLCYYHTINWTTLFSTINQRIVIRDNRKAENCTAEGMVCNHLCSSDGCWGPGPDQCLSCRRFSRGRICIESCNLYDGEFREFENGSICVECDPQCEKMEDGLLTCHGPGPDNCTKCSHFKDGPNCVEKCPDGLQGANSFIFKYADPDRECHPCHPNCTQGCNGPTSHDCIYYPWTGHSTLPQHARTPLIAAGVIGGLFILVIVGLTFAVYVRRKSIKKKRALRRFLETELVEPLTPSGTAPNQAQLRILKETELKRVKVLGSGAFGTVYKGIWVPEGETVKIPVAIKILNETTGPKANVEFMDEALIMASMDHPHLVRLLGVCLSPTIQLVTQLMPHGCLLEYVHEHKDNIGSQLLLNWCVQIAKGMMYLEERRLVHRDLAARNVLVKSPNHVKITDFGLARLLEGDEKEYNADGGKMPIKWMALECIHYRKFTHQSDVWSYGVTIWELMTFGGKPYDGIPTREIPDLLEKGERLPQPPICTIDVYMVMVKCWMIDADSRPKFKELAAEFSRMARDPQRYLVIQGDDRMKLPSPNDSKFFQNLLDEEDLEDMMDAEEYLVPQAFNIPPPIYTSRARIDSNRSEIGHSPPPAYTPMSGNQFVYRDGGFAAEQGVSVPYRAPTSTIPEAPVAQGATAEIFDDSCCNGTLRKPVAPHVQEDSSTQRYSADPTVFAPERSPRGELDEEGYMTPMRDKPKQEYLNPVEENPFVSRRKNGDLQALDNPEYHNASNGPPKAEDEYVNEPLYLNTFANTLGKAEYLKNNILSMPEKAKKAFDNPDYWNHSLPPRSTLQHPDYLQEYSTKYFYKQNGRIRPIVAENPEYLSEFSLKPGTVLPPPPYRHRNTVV
Ephrin type-A receptor 4 (Homo sapiens), sequence (P54764 whole entry): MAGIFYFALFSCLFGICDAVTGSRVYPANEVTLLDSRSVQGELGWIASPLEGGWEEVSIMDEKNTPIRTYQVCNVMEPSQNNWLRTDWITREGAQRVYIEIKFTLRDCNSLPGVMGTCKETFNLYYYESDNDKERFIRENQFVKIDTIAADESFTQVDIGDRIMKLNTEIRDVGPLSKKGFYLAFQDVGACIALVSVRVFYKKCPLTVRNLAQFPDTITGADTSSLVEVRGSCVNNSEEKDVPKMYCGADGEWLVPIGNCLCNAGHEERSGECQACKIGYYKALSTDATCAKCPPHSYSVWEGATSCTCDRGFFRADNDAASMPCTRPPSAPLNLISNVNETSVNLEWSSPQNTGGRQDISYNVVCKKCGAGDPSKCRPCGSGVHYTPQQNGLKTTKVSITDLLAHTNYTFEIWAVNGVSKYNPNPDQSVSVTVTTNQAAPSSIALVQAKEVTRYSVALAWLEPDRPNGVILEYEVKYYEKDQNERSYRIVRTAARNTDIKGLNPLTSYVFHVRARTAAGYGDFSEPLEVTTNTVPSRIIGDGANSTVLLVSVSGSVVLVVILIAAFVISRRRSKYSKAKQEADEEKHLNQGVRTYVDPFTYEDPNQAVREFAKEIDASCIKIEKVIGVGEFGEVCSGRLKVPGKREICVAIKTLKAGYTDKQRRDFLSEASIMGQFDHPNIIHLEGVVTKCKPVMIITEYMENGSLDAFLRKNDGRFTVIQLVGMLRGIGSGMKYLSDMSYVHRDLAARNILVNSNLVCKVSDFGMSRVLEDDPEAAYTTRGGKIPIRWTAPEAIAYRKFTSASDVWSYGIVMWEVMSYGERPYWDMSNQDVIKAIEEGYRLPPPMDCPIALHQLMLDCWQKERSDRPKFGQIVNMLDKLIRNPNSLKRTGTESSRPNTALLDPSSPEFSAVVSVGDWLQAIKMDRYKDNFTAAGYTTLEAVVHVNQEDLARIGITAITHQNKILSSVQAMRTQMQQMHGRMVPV

What is called inhibition is the drop in the measured response relative to a control, in per cent. As for `Oc1cccc(-c2nc(-c3ccccc3)[nH]c2-c2ccncc2)c1`, the inhibition in assay [1] worked out at 2.55%; in assay [2], 2.26%; in assay [3], 4.01%; in assay [4], 1.93%; in assay [5] it was 7.66%; in [6], 7.79%. Besides, the inhibition in [7] is 6.42%; in assay [8] it was 11.7%; in [9] it was 32.9%; in assay [10], 8.8%; in [11], 26.1%; in [12], 9.06%. The inhibition in assay [13] was 19.3%; in [14], 6.41%; in [15], 9.99%; in assay [16], 4.55%; in [17], 3.87%; in [18] it was 12.6%. Also, the inhibition in assay [19] was 19.4%; in assay [20], 3.43%.

Regarding `Nc1nccc(-c2c(-c3ccc(F)cc3)ncn2CCCN2CCOCC2)n1`, the inhibition was 3.66% in assay [1]; 3.71% in assay [2]; 0.56% in assay [3]; -0.08% in [4]; 0.96% in assay [5]; 0.74% in assay [6]. Also, the inhibition worked out at 3.02% in assay [7]; 7.96% in [8]; 9.12% in assay [9]; 4.96% in assay [10]; 7.41% in assay [11]; 5.73% in [12]. Further, the inhibition in assay [13] was found to be 3.41%; in [14] it was 2.19%; in assay [15] it was 3.04%; in [16] it was 4.07%; in assay [17], 6.08%; in assay [18] it was 12.4%. Also, the inhibition turned out to be 31.7% in [19] and 2.69% in assay [20].

Take `ON=C1CCc2cc(-c3nc(C4CCNCC4)[nH]c3-c3ccncc3)ccc21`: the inhibition is -1.84% in assay [1]; -1.88% in assay [2]; 0.18% in [3]; 1.25% in assay [4]; 0.6% in [5]; 0.3% in [6]. Also, the inhibition in assay [7] was -2.2%; in assay [8], -1.9%; in [9], -7.94%; in assay [10] it was -5.22%; in assay [11] it was -8.09%; in assay [12], 2.51%. The inhibition in assay [13] is -3.73%; in [14] it was -0.77%; in [15] it was 1.02%; in assay [16], -0.06%; in assay [17], -5.12%; in assay [18] it was 5.23%. The inhibition was 10.6% in assay [19] and -0.49% in [20].

Consider `NS(=O)(=O)c1ccc(Nc2cc(-c3cccc(O)c3)n[nH]2)cc1`, for which the inhibition in assay [1] was determined as 3.02%; in assay [2] it was 4.99%; in assay [3], 3.61%; in assay [4], 1.13%; in [5] it was 0.64%; in [6] it was 6.18%. Besides, the inhibition in assay [7] was 6.36%; in assay [8] it was 10.1%; in [9], 7.86%; in [10], 6.18%; in assay [11] it was 12.4%; in [12], 8.13%. Moreover, the inhibition is 1.98% in [13]; 1.74% in assay [14]; 4.14% in [15]; 1.73% in [16]; -4.93% in assay [17]; 14.3% in assay [18]. Besides, the inhibition in assay [19] worked out at 14.3%; in assay [20], 2.71%.
